# High-throughput results (PubChem BioAssay)
# TGFb inhibitor: qHTS for Inhibitors of TGF-b | HepG2 CAGA-GFP TGF-b/SMAD3 reporter, GFP fluorescence, 18 h; TGF-beta stimulated, 500 pg/mL final | 1.2% of 410,000 active | Potency, µM (highest dose often 46.1 µM), without a hit: at the top dose activity, negative = inhibition, usual class: inhibitors; also: potency is read from the fitted curve at half-maximal effect; % is scaled to controls: 0 for no effect and ±100 for the full control effect; nearly all actives have a fitted effect of over 65% in size
#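 Cell-based qHTS in HEPG2 carrying a CAGA-GFP Smad reporter; compounds added before 500 pg/mL final TGF-beta, 18 h incubation at 37 degrees C, GFP fluorescence quantified per cell by imaging cytometry.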
# TDP1 cell CPT: qHTS for Inhibitors of human tyrosyl-DNA phosphodiesterase 1 (TDP1): qHTS in cells in presence of CPT; chicken DT40 Tdp1-/-;hTDP1 cells + 20 nM CPT, ATP luminescence, 48 h; Potency, µM (highest dose often 46.2 µM), inactives show at the top dose activity change, negative = growth inhibition, usual class: inhibitors; 12% of 420,000 active; AID 686979, 2013; also: potency is read from the fitted curve at half-maximal effect; % is scaled to controls: 0 for no effect and ±100 for the full control effect; nearly all actives have a fitted effect of over 55% in size
#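 Cell growth measured by CellTiter-Glo luminescence after a minimum 48 h, 37 C compound exposure with 20 nM CPT in Tdp1-knockout DT40 cells stably expressing hTDP1, seeded 400/well; qHTS titration format.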
# HepG2 tox: qHTS for Inhibitors of TGF-b: Cytotox Counterscreen | HepG2 CAGA-GFP viability, ATP luminescence, 18 h | Potency, µM (series often up to 46.1 µM), without a hit: at the top dose activity change, negative = cytotoxicity, usual class: cytotoxic | 0.76% of 410,000 active | AID 588856, 2011; also: potency is read from the fitted curve at half-maximal effect
#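 HepG2 CAGA-GFP cells (1000/well, DMEM with 1% FBS) received compound, then TGF-beta at 500 pg/mL final, and were incubated 18 hours at 37 degrees C. Viability was read by CellTiter-Glo luminescence. Media-only wells were set as complete cell-killing and DMSO as no toxicity.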
# TDP1 inh: qHTS Assay for Inhibitors of Tyrosyl-DNA Phosphodiesterase (TDP1) | Tyrosyl-DNA phosphodiesterase 1 (Homo sapiens), Q9NUW8 | recombinant TDP1, AlphaScreen DNA substrate cleavage | Potency, µM (series often up to 130 µM), without a hit: top-dose activity change, negative = inhibition, usual class: inhibitors | 0.28% of 350,000 active | AID 485290, 2010; also: potency is read from the fitted curve at half-maximal effect; % is scaled to controls: 0 for no effect and ±100 for the full control effect; nearly all actives have a fitted effect of over 40% in size
# Target sequence (Q9NUW8 whole entry, looked up): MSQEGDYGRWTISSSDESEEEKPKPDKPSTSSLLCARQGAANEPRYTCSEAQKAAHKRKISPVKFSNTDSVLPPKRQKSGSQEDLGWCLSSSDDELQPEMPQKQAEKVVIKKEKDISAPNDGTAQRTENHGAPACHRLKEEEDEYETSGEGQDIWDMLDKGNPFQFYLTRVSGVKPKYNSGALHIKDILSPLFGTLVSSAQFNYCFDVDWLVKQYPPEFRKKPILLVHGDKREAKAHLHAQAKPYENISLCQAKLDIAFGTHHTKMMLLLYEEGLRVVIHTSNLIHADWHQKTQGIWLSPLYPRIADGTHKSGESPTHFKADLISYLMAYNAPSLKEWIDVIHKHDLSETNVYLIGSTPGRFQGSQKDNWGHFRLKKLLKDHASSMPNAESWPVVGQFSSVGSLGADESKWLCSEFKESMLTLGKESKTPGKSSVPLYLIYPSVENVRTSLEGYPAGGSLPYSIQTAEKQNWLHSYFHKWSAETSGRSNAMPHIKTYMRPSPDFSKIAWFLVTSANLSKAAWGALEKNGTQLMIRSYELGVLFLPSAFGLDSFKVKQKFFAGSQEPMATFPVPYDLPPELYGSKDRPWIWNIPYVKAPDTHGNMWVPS
#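 Enzyme-compound mixtures sat 15 min at room temperature, followed by a 5 min reaction with 15 nM final substrate and 10 min with AlphaScreen beads. Recombinant human Tdp1 was used at 1 nM final.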
# DT40 TDP1 no CPT: qHTS for Inhibitors of human tyrosyl-DNA phosphodiesterase 1 (TDP1): qHTS in cells in absence of CPT; DT40 Tdp1-/- hTDP1 cells, no CPT, ATP luminescence, 48 h; Potency, µM (series often up to 46.2 µM), inactives show at the top dose activity change, negative = growth inhibition, actives largely listed as inhibitors; 15% of 420,000 active; AID 686978, 2013; also: potency is read from the fitted curve at half-maximal effect; % is scaled to controls: 0 for no effect and ±100 for the full control effect; nearly all actives have a fitted effect of over 55% in size
#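 Seeded 400 DT40-hTDP1 cells/well (vehicle DMSO, no 20 nM CPT); pinned compounds; ≥48 hr at 37 °C; CellTiter-Glo luminescence as viability measure.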
# IL-1B inflam inh: qHTS for Inhibitors of Inflammasome Signaling: IL-1-beta AlphaLISA Primary Screen; THP-1 LPS/ATP IL-1B secretion, AlphaLISA, 16 h; active compounds read low; activity change, % at 57.5 µM; 4.7% of 360,000 active; in the data active = activity change below about -50%; inconclusive = mostly about -30% to -49%; also: % is scaled to controls: 0 for no effect and ±100 for the full control effect
#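 THP-1 cells pretreated 1 hr with compounds (up to 57.5 uM final), then stimulated with LPS (250 ng/mL final) plus ATP (1.25 mM final); secreted IL-1B measured by AlphaLISA after 16 hr, decreased signal indicating inhibition.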
# * = called active by the depositor; ? = inconclusive; nt = no result given; [ ] = another dose, or the depositor's remark. The list is not random: actives were taken first. Their share in the collection is about 19%. Unless noted, calls follow the shape of the dose curve; as a rule, active = well fitted curve in the direction sought with a large enough effect; inconclusive = small, poorly fitted or top-dose-only effect, or another doubt; inactive = no such curve, though single readings can be large; an effect the other way counts as inactive or inconclusive.
SMILES,TGFb inhibitor,TDP1 cell CPT,HepG2 tox,TDP1 inh,DT40 TDP1 no CPT,IL-1B inflam inh
CC(C)(C)[C@@H]1C=C(C(=O)Nc2ccccc2)O[C@H](OCc2ccc(CO)cc2)C1,?,23µM*,-12%,4%,21µM*,?
CCn1c(=O)c(C(=O)Nc2ccccc2)c(O)c2ccccc21,-1%,?,-10%,nt,?,16
COC(=O)c1ccc2c(=O)n(CCCCCC(=O)N3CCN(c4ccccc4)CC3)c(=O)[nH]c2c1,-14%,18µM*,-33%,2%,10µM*,-18
CC/C(=N\NC(=O)c1ccc(CN(C)S(=O)(=O)c2ccc(C)cc2)cc1)c1ccc(OC(F)F)cc1,1%,?,5%,3%,21µM*,-16
CC(=O)c1ccc(NC(=O)CSC2=Nc3ccccc3N=C(c3ccc(F)cc3)C2)cc1,?,16µM*,0%,7%,9.2µM*,nt
CC(=O)Nc1cc2c(cc1[N+](=O)[O-])-c1ccccc1C2O (centres undefined),-25%,?,-2%,nt,12µM*,?
CCCc1ccc(NC(=O)C2CCCN(c3cnccn3)C2)cc1 (centres undefined),8%,21µM*,5%,5%,21µM*,-11
CCOC(=O)c1c(C)[nH]c(C)c1S(=O)(=O)N(C)CC(=O)Nc1ccc(C)c(F)c1,?,-16%,-27%,3%,-18%,nt
Cc1ccc2c(c1)N(C(=O)CCC(=O)NC1CCN(Cc3ccccc3)CC1)CC(C)O2 (centres undefined),4%,21µM*,-26%,nt,?,-6
Cn1c(=O)c2cc(NC(=O)CCc3ccccc3)ccc2n1Cc1cccc(C(F)(F)F)c1,-4%,16µM*,5%,nt,13µM*,9
COc1ccc(S(=O)(=O)N2CCCC(C(=O)NCC3CCCO3)C2)cc1C (centres undefined),-3%,?,-57%,3%,-24%,2
CCOC(=O)c1cc(-c2ccc(F)cc2)n(CCC(=O)Nc2nc3ccc(OC)cc3s2)c1C,?,18µM*,-39%,9%,16µM*,nt
O=C1CC(c2ccc3ccccc3c2)NN1 (centres undefined),?,26µM*,-2%,3%,?,13
COC(=O)C1=NN(C(=O)c2ccccc2)C(C)(O)C1 (centres undefined),6%,?,-1%,-12%,23µM*,1
CCc1c(C)nc2ncnn2c1N1CCN(S(=O)(=O)c2ccc(OC)cc2)CC1,-11%,3.7µM*,-11%,-3%,5.8µM*,-1
Cc1cccc(-c2noc(-c3ccc(NCc4ccco4)c([N+](=O)[O-])c3)n2)c1,?,-26%,-2%,-3%,?,nt
COc1ccc(-n2c(=O)c3c4c(sc3n(Cc3ccccc3)c2=O)CCC4)c(OC)c1,-1%,?,-1%,6%,23µM*,nt
N#CCc1c(C#N)c(N)nc(N2CCN(S(=O)(=O)c3ccccc3)CC2)c1C#N,?,8.2µM*,-42%,9%[56.1 µM],16µM*,-18
CN1CCc2c(sc3c2c(=O)n(-c2cccc(Cl)c2)c2nncn32)C1,32%,?,-13%,nt,-29%,7
COc1cc(C2SCC(=O)N2Cc2ccccc2)ccc1O (centres undefined),-1%,-16%,17%,nt,-10%,27
Cc1ccccc1Nc1nnc(SCC(=O)c2c(N)n(C)c(=O)n(C)c2=O)s1,3%,-7%,1%,2%,?,2
Cc1cccc(C)c1NC(=O)COC(=O)c1ccc(N2CCCC2)c([N+](=O)[O-])c1,-8%,-9%,-21%,4%,?,2
CC1CN(S(=O)(=O)c2ccc(C(=O)Nc3ccccc3F)cc2)CC(C)O1 (centres undefined),0%,-15%,2%,0%,4%,-11
CN(C(=O)CS(=O)(=O)c1cn(CC(=O)N2CCCC2)c2ccccc12)c1ccccc1,-2%,-12%,-13%,nt,18%,-7
O=C(c1ccc2[nH]c3c(c2c1)CCCC3)N1CCN(c2ccc(F)cc2)CC1,?,23µM*,-23%,11%,?,-18
SMILES,TGFb inhibitor,TDP1 cell CPT,HepG2 tox,TDP1 inh,DT40 TDP1 no CPT,IL-1B inflam inh
OC(c1ccc2c(c1)OCO2)c1ncc(-c2cccc(C(F)(F)F)c2)[nH]1 (centres undefined),-2%,-35%,5%,nt,8.2µM*,?
C[C@@H](N)C(=O)N[C@H]1CCC2C3CC=C4C[C@@H](O)CC[C@]4(C)C3CC[C@@]21C (some centres undefined),25%,-24%,-13%,nt,?,107
Cc1ccc(-n2c3nc(=O)[nH]c(=O)c-3cc3cc([N+](=O)[O-])ccc32)cc1,-18%,5.8µM*,-32%,8%,5.2µM*,-107*
O=C(CCCSc1nnc(Nc2ccccc2F)s1)N1CCOCC1,-2%,-5%,-10%,3%,?,-20
COCCNC(=O)CN1N=C(c2ccc(C)cc2)CCC1=O,-3%,-7%,12%,nt,-12%,-15
c1cc(Nc2ncnc3sc4c(c23)CCC4)ccn1,4%,?,-1%,7%,?,-6
COc1ccccc1CNS(=O)(=O)c1ccc2c(c1)CC(C)N2C(=O)C1CC1 (centres undefined),?,?,-73%,0%,?,0
CCOc1ccccc1NC(=O)c1c(NC(=O)c2ccccc2)sc2c1CCCC2,-24%,4.1µM*,-38%,2%[12.3 µM],?,nt
COc1ccc(C(OC(=O)c2ccco2)C(=O)NC(C)(C)C)cc1 (centres undefined),-1%,1%,3%,0%,-3%,-3
O=S(=O)(N1CCOCC1)N1CCN(c2ccc(F)cc2)CC1,-13%,-24%,-14%,8%,4%,17
CCc1cccc(CC)c1NC(=O)CN1C2CCCC1CC(NC(=O)Nc1cccc(OC)c1)C2 (centres undefined),-14%,18µM*,-35%,-3%,?,?
O=C(CN1CCCc2ccccc21)N/N=C/c1ccccc1O,?,-99%,-32%,1%,4.1µM*,40
CC(C)Sc1nc2sc3c(c2c(=O)n1Cc1ccccc1)CCCC3,13%,?,-1%,2%[2.28 µM],?,nt
C=C(C)COc1ccc(-c2ncnc(C(F)(F)F)c2-c2ccc(OC)cc2)c(O)c1,11%,-24%,-6%,nt,?,-20
